This is a sample that favours compounds with a hit; in the whole collection about 11% have one here.
Tau FP inhib: tau fibrillization inhibition (FP). P10636. Potency, µM (titrated, usually from 57.7 µM), hits mostly inhibitors. 0.39% of 280,000 active. AID 1468. K18 P301L tau heparin fibrillization, Alexa594 FP, 6 h; further: nearly all actives have a fitted effect of over 55% in size
Target sequence (P10636 561-689 P618L limits assumed): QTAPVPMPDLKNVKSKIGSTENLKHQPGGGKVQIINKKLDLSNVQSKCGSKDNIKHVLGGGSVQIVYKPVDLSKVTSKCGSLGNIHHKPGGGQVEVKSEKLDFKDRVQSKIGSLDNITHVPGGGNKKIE
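FP of Alexa 594-tau after heparin (20 uM) induction. Substrate: human K18 P301L, 15 uM unlabeled, 0.24 uM labeled. Buffer 100 mM sodium acetate pH 7. 6 hr, 37 C.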
Coupling enz: coupling enzyme interference in Giardia aldolase counter-screen; AID 2472; activity change, negative = inhibition, % at 58.2 µM, hits read low; 0.67% of 290,000 active; coupling enzyme system counterscreen, AmpLite Red fluorescence; in the data active means activity change below about -30%
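Activity here indicates interference with the coupling reaction, not aldolase inhibition. Compounds at 57.5 uM final met coupling enzymes for 10 min at RT; substrate and AmpLite Red detection followed, with a 525/598 nm fluorescence read after 20 min.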
G9a inh: G9a (human) methyltransferase inhibition | Q96KQ7 | G9a H3K9 monomethylation, AlphaScreen, 2 h | Potency, µM (titrated, usually from 102 µM), most hits filed as inhibitors | 8.8% of 350,000 active; further: nearly all actives have a fitted effect of over 75% in size
Target sequence (Q96KQ7 913-1193 limits assumed): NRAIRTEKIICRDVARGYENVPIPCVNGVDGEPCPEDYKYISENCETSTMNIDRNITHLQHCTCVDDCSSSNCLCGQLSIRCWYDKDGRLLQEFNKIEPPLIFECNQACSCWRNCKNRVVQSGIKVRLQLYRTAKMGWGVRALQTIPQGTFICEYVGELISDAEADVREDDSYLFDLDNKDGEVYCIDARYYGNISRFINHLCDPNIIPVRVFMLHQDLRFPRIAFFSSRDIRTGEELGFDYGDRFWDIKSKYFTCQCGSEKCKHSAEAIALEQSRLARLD
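AlphaScreen read-out: biotin-H3K9 peptide (500 nM) methylation by 20 nM enzyme with 20 uM SAM, 2 h at room temperature after 15 min compound preincubation; anti-monomethyl H3K9 antibody plus donor/acceptor beads, 10 min dark.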
Tau ThT inhib: blocks human tau fibril formation measured by thioflavin T; AID 1460; Potency, µM (series often up to 57.4 µM), hits mostly inhibitors; P10636; 2.1% of 270,000 active; recombinant tau K18 P301L, heparin-induced fibrillization, ThT fluorescence; further: nearly all actives have a fitted effect of over 55% in size
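Heparin-induced fibrillization of the P301L-mutant K18 repeat-domain fragment of human tau was followed by ThT binding in quantitative high-throughput format.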
Sfp PPTase inh: inhibitors of Bacillus subtilis Sfp phosphopantetheinyl transferase | Potency, µM, usual class: inhibitors | 3.5% of 310,000 active | Q9F4F7 | Biochemical Sfp PPTase activity, qHTS;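 further: the enzyme is Sfp with the accession as filed and its product quenches rhodamine fluorescence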
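After 15 min at room temperature with compound, 15 nM Sfp received 5 uM rhodamine-CoA plus 12.5 uM BHQ-2-ybbR (50 mM Hepes pH 7.6, 10 mM MgCl2). Rate came from the fluorescence difference over 30 min, ex 525/em 598 nm.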
Tau fluor cs: counter-screen for tau fibril formation inhibitors. tau K18 P301L Alexa594 fluorescence, heparin fibrillization. Potency, µM (doses to about 57.7 µM). 0.93% of 280,000 active; further: nearly all actives have a fitted effect of over 55% in size
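Human tau K18 P301L (15 uM unlabeled, 0.24 uM Alexa 594-labeled) in 100 mM sodium acetate pH 7 with 20 uM heparin, 6 hr at 37 C. ThT 30 uM added, 1 hr ambient; Alexa 594 FP and total fluorescence read at 555/632 nm.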
A number is an active result; [ ] = remark or other dose. Unless noted, the call rests on the fitted dose curve; in most records, active means well fitted curve in the direction sought with a large enough effect; inconclusive means small, poorly fitted or top-dose-only effect, or another doubt; inactive means no such curve, though single readings can be large; an effect the other way counts as inactive or inconclusive.

CCC(=O)Nc1nc(C)c(-c2csc(Nc3ccccn3)n2)s1 was read as Tau FP inhib inconclusive, Coupling enz inactive, G9a inh 39.8µM, Tau ThT inhib 14.1µM, Sfp PPTase inh inconclusive and Tau fluor cs inconclusive.
`CCn1c(CSc2nnc(C)n2-c2ccccc2)nc2cc(S(=O)(=O)N(C)C)ccc21` gave Tau FP inhib inactive, Coupling enz inactive, G9a inh inactive, Tau ThT inhib inactive, Sfp PPTase inh inactive and Tau fluor cs inactive.
For Cc1ccc(NC(=O)C2Cc3ccccc3C(=O)O2)cc1 (centres undefined) the results were Tau FP inhib inconclusive, Coupling enz inactive, G9a inh inactive, Tau ThT inhib inactive, Sfp PPTase inh inactive and Tau fluor cs inactive.
For COc1ccc(NC(=O)NCc2c(-n3cccc3)sc3c2CCCC3)c(OC)c1 the results were Tau FP inhib inactive, G9a inh inactive, Tau ThT inhib inactive and Tau fluor cs inactive.
Screening COc1ccc(-n2c(=O)c(CCc3ccccc3)nc3cnc(N(C)C)nc32)cc1 returned Coupling enz inactive, G9a inh inactive[12.7 µM] and Sfp PPTase inh inactive.
CSc1nnc(N2C(=O)C(O)=C(C(=O)c3ccco3)C2c2ccc(F)cc2)s1 (centres undefined) was read as G9a inh 22.4µM and Sfp PPTase inh 35.5µM.
Screening O=C(O)c1ccccc1NN=C1CCCCC1 returned Tau FP inhib inactive, Coupling enz inactive, G9a inh 8.91µM, Tau ThT inhib inconclusive, Sfp PPTase inh inactive and Tau fluor cs inactive.
`Cc1ccc(OCc2cc(=O)n3ccsc3n2)c(NC(=O)c2ccco2)c1` gave Tau FP inhib inactive, G9a inh inactive, Tau ThT inhib inactive and Tau fluor cs inactive.
`Cc1cc(C)nc(SSc2nc(C)cc(C)n2)n1` gave Coupling enz inactive, G9a inh 0.4µM and Sfp PPTase inh 2.2µM.
For Cc1ccc(C)c(OCC(=O)Nc2cc(C(=O)O)cc(C(=O)O)c2)c1 the results were Tau FP inhib inactive, Coupling enz inactive, G9a inh 45µM, Tau ThT inhib inactive, Sfp PPTase inh inactive and Tau fluor cs inactive.
COc1cc(C2C(C#N)=C(N)Oc3cc(O)ccc32)cc(OC)c1OC (centres undefined) was read as Tau FP inhib inactive, Coupling enz inactive, G9a inh inactive, Tau ThT inhib inactive, Sfp PPTase inh inactive and Tau fluor cs inactive.
`CCn1c(C(C)NC(C)=O)nc2ccccc21` (centres undefined) gave Tau FP inhib inactive, Coupling enz inactive, G9a inh inactive, Tau ThT inhib inactive, Sfp PPTase inh inactive and Tau fluor cs inactive.
CC(Sc1ccccc1)C(=O)N1CCN(S(=O)(=O)c2ccccc2F)CC1 (centres undefined) was read as G9a inh inactive and Sfp PPTase inh inactive.
For Cc1ccc(-c2ccc(/C=C(\C#N)C(N)=S)n2C)cc1 the results were Tau FP inhib inactive, Coupling enz inactive, G9a inh 10µM, Tau ThT inhib 1µM, Sfp PPTase inh inactive and Tau fluor cs inconclusive.
COC(=O)c1ccc(NC(=S)NC2CCCCC2)cc1 was read as Tau FP inhib inactive, Coupling enz inactive, Tau ThT inhib inactive, Sfp PPTase inh inactive and Tau fluor cs inactive.
`CCN(CC)S(=O)(=O)c1ccc(NC(=O)c2cc3ccc4cccnc4c3[nH]2)cc1` gave Tau FP inhib inconclusive, G9a inh inactive, Tau ThT inhib inconclusive and Tau fluor cs inactive.
CCc1ccc(-n2c(=O)c3c4c(sc3n(CC(=O)c3ccc(Br)cc3)c2=O)CCC4)cc1 was read as Tau FP inhib inactive, G9a inh inactive, Tau ThT inhib inconclusive and Tau fluor cs inactive.
CCOc1cc2[nH]c(=O)n(Cc3ccc(C(=O)N4CCN(c5cccc(Cl)c5)CC4)cc3)c(=O)c2cc1OCC was read as Tau FP inhib inactive, G9a inh inactive, Tau ThT inhib inactive and Tau fluor cs inactive.
For CCN(Cc1ccccc1)C(c1cc2cc(C)cc(C)c2[nH]c1=O)c1nnnn1CCOC (centres undefined) the results were Tau FP inhib inactive, Coupling enz inactive, G9a inh inactive, Tau ThT inhib inactive, Sfp PPTase inh inactive and Tau fluor cs inactive.
For CCCN(CC(=O)Nc1ccccc1C)C(=O)c1ccc2c(c1)S(=O)(=O)N=C1CCCCCN12 the results were G9a inh inactive[12.7 µM].
Screening CON(C)S(=O)(=O)c1cccc(C(=O)Nc2ccc(S(=O)(=O)NC3=NCCCCC3)cc2)c1 returned G9a inh 50µM.
Screening O=C1c2ccccc2-c2n[nH]c(=O)c3ccc(N4CCCCC4)c1c23 returned Tau FP inhib inactive, Coupling enz inactive, G9a inh inconclusive, Tau ThT inhib 14µM, Sfp PPTase inh inactive and Tau fluor cs inconclusive.
Screening CC1Cc2ccccc2N1S(=O)(=O)c1nnc(NC(=O)c2ccccc2)s1 (centres undefined) returned Tau FP inhib inactive, G9a inh inconclusive, Tau ThT inhib inconclusive and Tau fluor cs inactive.
`CCOc1ccc(OCCC(=O)OCC(=O)Nc2ccc(N3CCOCC3)cc2)cc1` gave G9a inh inconclusive and Sfp PPTase inh inactive.
Screening c1ccc(N2CCN(Cc3ccnc4ccccc34)CC2)cc1 returned Tau FP inhib inactive, Coupling enz inactive, G9a inh 4.47µM, Tau ThT inhib inactive, Sfp PPTase inh inactive and Tau fluor cs inactive.
C=C(C)CSC1=C(C#N)C(c2ccsc2)CC(=O)N1 (centres undefined) was read as Tau FP inhib inactive, Coupling enz inactive, G9a inh inactive[12.7 µM], Tau ThT inhib inactive, Sfp PPTase inh 28.2µM and Tau fluor cs inactive.
CC1(C)Cc2c(sc3nn[nH]c(=O)c23)CO1 was read as Tau FP inhib inactive, Coupling enz inactive, G9a inh 32µM, Tau ThT inhib inactive, Sfp PPTase inh inactive and Tau fluor cs inactive.
COc1ccc(N2C(=O)C(Cl)=C(Nc3ccc(OC)cc3OC)C2=O)cc1 was read as Tau FP inhib inactive, Coupling enz inactive, G9a inh inconclusive, Tau ThT inhib inconclusive, Sfp PPTase inh inactive and Tau fluor cs inactive.

Bioassay records deposited in PubChem by National Center for Advancing Translational Sciences (NCATS).
